The full ranking holds about 18,000 sequences; the median of “log2 normalized intensity” is about 0.36, and the highest 2% start at about 7.3. The list comes from a sample in which the highest values are over-represented; it also holds similar and randomly drawn sequences.

The assay deals with T1, HNF4alpha8 (COS-7 nuclear extract) (Homo sapiens, UniProt P41235-5 1-452).
T1 sequence: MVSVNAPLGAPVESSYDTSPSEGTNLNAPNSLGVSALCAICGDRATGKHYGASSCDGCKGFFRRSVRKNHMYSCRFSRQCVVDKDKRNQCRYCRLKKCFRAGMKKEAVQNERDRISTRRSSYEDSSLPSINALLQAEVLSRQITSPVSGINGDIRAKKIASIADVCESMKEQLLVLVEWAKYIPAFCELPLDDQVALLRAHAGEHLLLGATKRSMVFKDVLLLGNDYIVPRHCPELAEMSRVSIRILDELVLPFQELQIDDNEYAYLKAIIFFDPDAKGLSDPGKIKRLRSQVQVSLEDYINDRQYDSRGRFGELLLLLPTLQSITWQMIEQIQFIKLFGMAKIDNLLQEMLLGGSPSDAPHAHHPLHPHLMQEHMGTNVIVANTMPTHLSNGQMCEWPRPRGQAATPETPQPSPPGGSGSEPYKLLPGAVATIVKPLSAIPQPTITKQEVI
Kind of assay: protein-binding microarray; COS-7 nuclear extract on double-stranded Agilent 4x180k PBM; binding buffer, salt, pH and temperature not given in the material; high values mean tight binding. The following applies: chain copies: 2; label: 3' end of strand 1 on the slide; dsDNA, one strand shown. An outline of the steps: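 Double-stranded oligonucleotides of ~60 nt, representing ~44,000 test sequences in quadruplicate, made up a custom Agilent SurePrint G3 4x180k array. Nuclear extracts from COS-7 cells transiently transfected by CaPO4 with a human HNF4α isoform expression vector were applied, and bound HNF4α was imaged at 2-µm resolution on an Agilent G2565CA scanner. Binding signal refers to the background-corrected, normalized gProcessedSignal output of Agilent software.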
Turning to “TTTGTCCCCCACCTGTGAAGATAAGCTGTCGCCTAGGGAGATTAGAGTATCGGTCGA”, the binding signal was 3.17 log2 normalized intensity.

For the sequence “GGTGACCCCTCAGTTTTTCTCTTTTGACCTGCCTAGGGAGATTAGAGTATCGGTCGA”, the binding signal came to 4.77 log2 normalized intensity.

As to “GGACCTGAGGCTTTTGAGTCAATAATGGACGCCTAGGGAGATTAGAGTATCGGTCGA”, the binding signal was 1.38 log2 normalized intensity.

For the sequence “CCGCAGTGGGAGAGCAAGGGTCAAGGGTCAGCCTAGGGAGATTAGAGTATCGGTCGA”, the binding signal was 7.52 log2 normalized intensity.

As to “CGCTGCGGGTCACGTGCCGCTGCGGGTCACGCCTAGGGAGATTAGAGTATCGGTCGA”, the binding signal amounted to 2.61 log2 normalized intensity.

In the case of “ATCTCCAAACGAGACTTTGGACTTTGGACTGCCTAGGGAGATTAGAGTATCGGTCGA”, the binding signal turned out to be 11.9 log2 normalized intensity.

Take “GACCTTTGACCTTTATACCTGTACGTTACTGCCTAGGGAGATTAGAGTATCGGTCGA”: the binding signal was 7.64 log2 normalized intensity.

Consider “CTAAGCAGGCACATTCCAGGACCTTTGCTCGCCTAGGGAGATTAGAGTATCGGTCGA”, for which the binding signal came to 4.83 log2 normalized intensity.

As for “AACACTATCTTCTTTCAGTGTTGACCTTTGGCCTAGGGAGATTAGAGTATCGGTCGA”, the binding signal is 7.46 log2 normalized intensity.

For “GCCAGAACTGAGCCCTGGTTTATCTGTTGTGCCTAGGGAGATTAGAGTATCGGTCGA”, the binding signal amounted to 0.861 log2 normalized intensity.

On to “CCCTTGGAATGTGACCTTAGACCCCTGAATGCCTAGGGAGATTAGAGTATCGGTCGA”, for which the binding signal was 6.49 log2 normalized intensity.

With “ATACAGAATCAATGCCTGATTCCAAAGTCCGCCTAGGGAGATTAGAGTATCGGTCGA”, the binding signal worked out at 6.36 log2 normalized intensity.

Consider “TTCAAATTCTTTGCCATGACCTTTGAAGCCGCCTAGGGAGATTAGAGTATCGGTCGA”, for which the binding signal was 7.52 log2 normalized intensity.

Take “ATTGGGTCCACACATTCCTAGACCTTTGACGCCTAGGGAGATTAGAGTATCGGTCGA”: the binding signal was determined as 3.87 log2 normalized intensity.

Regarding “TCAGGTGTTGCTCTCTTGCCATTCGTGGATGCCTAGGGAGATTAGAGTATCGGTCGA”, the binding signal was 0.994 log2 normalized intensity.

With “TGAGACTTTCCTGTTGGGGAGCAAAGGTTAGCCTAGGGAGATTAGAGTATCGGTCGA”, the binding signal turned out to be 6.1 log2 normalized intensity.

Regarding “CTGCTTCGGCCTTTGACCTCGTGATAACGAGCCTAGGGAGATTAGAGTATCGGTCGA”, the binding signal was found to be 5.83 log2 normalized intensity.

Take “TTGCAGACCTTGGTCAAAGTGACACATTCCGCCTAGGGAGATTAGAGTATCGGTCGA”: the binding signal was found to be 0.772 log2 normalized intensity.

Regarding “CACAAACATACAACCATCAAAGGTCACTTTGCCTAGGGAGATTAGAGTATCGGTCGA”, the binding signal is 4.93 log2 normalized intensity.

Turning to “CCCCCAGTGGAATGTGCCCTTTGACCTCTCGCCTAGGGAGATTAGAGTATCGGTCGA”, the binding signal was 10.3 log2 normalized intensity.

Turning to “GGACTTGGTAAAGTCAATAATCTAGAAACCGCCTAGGGAGATTAGAGTATCGGTCGA”, the binding signal was 0.338 log2 normalized intensity.

Take “CTTTGTTTACTTAACCTTTGATCATATGCAGCCTAGGGAGATTAGAGTATCGGTCGA”: the binding signal is 5.75 log2 normalized intensity.

For “GTTTGCATTTTAACCTTTGGCTGGTAGAGCGCCTAGGGAGATTAGAGTATCGGTCGA”, the binding signal was 4.17 log2 normalized intensity.

On to “CAGAGCTGTCGTCCCAGGGCAAAGGTCACCGCCTAGGGAGATTAGAGTATCGGTCGA”, for which the binding signal is 8.47 log2 normalized intensity.

For “CCCCACTTCCTGACTTGGCCTGAACCAGTTGCCTAGGGAGATTAGAGTATCGGTCGA”, the binding signal was 0.602 log2 normalized intensity.

“GGGGAGGGCATGGACTTTGGAATTAAGGAGGCCTAGGGAGATTAGAGTATCGGTCGA”: the binding signal is 5.91 log2 normalized intensity.

Turning to “GATACAACGGTTCAAAGGACAGACTTTGGAGCCTAGGGAGATTAGAGTATCGGTCGA”, the binding signal came to 4.08 log2 normalized intensity.

Turning to “TGGTGCCCTCTGAGTGTTTGACCTTTCACCGCCTAGGGAGATTAGAGTATCGGTCGA”, the binding signal was 8.17 log2 normalized intensity.

Regarding “CACTTTCCACTCTCTACTGATATGTCCTCCGCCTAGGGAGATTAGAGTATCGGTCGA”, the binding signal came out at 1.83 log2 normalized intensity.

With “TGAACTATTGAACCACCAGATAGAGCTTTTGCCTAGGGAGATTAGAGTATCGGTCGA”, the binding signal is 0.654 log2 normalized intensity.

Take “CTCTTTTACTGTACTTCTTTAGGACTGCTCGCCTAGGGAGATTAGAGTATCGGTCGA”: the binding signal was found to be 1.37 log2 normalized intensity.

As to “CTTTCTTTGTCTGTGTAGACTCATCTGGTGGCCTAGGGAGATTAGAGTATCGGTCGA”, the binding signal was 1.89 log2 normalized intensity.

On to “CCTACCAGTATGCAATGTTAGTCTGGGAAAGCCTAGGGAGATTAGAGTATCGGTCGA”, for which the binding signal was -0.0207 log2 normalized intensity.

For “CGCTCCCCGACCTCCTGCTGCAGCTCTGGGGCCTAGGGAGATTAGAGTATCGGTCGA”, the binding signal came out at -0.577 log2 normalized intensity.

As for “AAGATTTATCAGGTCTTTCTTTCAGAACAGGCCTAGGGAGATTAGAGTATCGGTCGA”, the binding signal was 0.553 log2 normalized intensity.

With “AGATCCATTGCATGTGCATTTCACAATAGGGCCTAGGGAGATTAGAGTATCGGTCGA”, the binding signal worked out at 0.639 log2 normalized intensity.

For the sequence “GAGGAGTGAGAACAGACAAAATTAAGTGATGCCTAGGGAGATTAGAGTATCGGTCGA”, the binding signal was -0.842 log2 normalized intensity.

As to “CCACAACCTACCCTTTGCCCTGGACATATTGCCTAGGGAGATTAGAGTATCGGTCGA”, the binding signal is 3.27 log2 normalized intensity.

“GCAGAGGGACAACTGAGTTACGTAATGTGTGCCTAGGGAGATTAGAGTATCGGTCGA”: the binding signal amounted to 0.932 log2 normalized intensity.

On to “CTTCCAGTCCACAGTCCAGTGACTATCTGCGCCTAGGGAGATTAGAGTATCGGTCGA”, for which the binding signal worked out at 1.02 log2 normalized intensity.

In the case of “CAAAGCATAGCAAGAGTGACCTTTGCTCCAGCCTAGGGAGATTAGAGTATCGGTCGA”, the binding signal was 9 log2 normalized intensity.

“TGTTTGAGTTCCAAAGTCCATGTTCATAACGCCTAGGGAGATTAGAGTATCGGTCGA”: the binding signal is 5.66 log2 normalized intensity.

Consider “AAATACCCTCTTTAGGGTAGCCTGGGTTAAGCCTAGGGAGATTAGAGTATCGGTCGA”, for which the binding signal was 0.844 log2 normalized intensity.

(Values after PMC10726135, “HNF4α isoforms regulate the circadian balance between carbohydrate and lipid metabolism in the liver”.)
